Calls of active or inactive are those of the source.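 The calls were made as follows, unless noted: active = visually confirmed hit in the image check and inhibition above 20%; inconclusive = visually confirmed hit but inhibition not above 20%; inactive = no visual hit in the image check.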
Assays:
[1] = inhibitors of TNFa-induced NFkB p65 translocation, primary screen, imaging, HUVEC, MLSMR starter and 10KST1 sets (AID 438;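 active = inhibition above 20% together with a positive visual image hit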;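 also: compound added about 3h40 before a 20 min TNFalpha stimulation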;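 as to inhibition: signal is the nuclear over cytoplasmic p65 intensity ratio per well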); conditions: HUVEC TNFa-induced p65 nuclear translocation; cell count: measured here: nuclei count (cytotoxicity indicator), at 2.08 µM; inhibition: at 2 µM, stronger effect = higher value, 0% TNFa-plus-vehicle, 100% no-TNFa wells
[2] = inhibitors of mutant huntingtin aggregation, primary screen, imaging, exon1htt(103Q)mCFP cells, high-content imaging (AID 483;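 active = visual image review flags a hit and inhibition of aggregation exceeds 20%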;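 also: compound exposure lasted 3 days before fixation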;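 as to nuclei count: percent of the per-plate median nuclei count of sample wells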); conditions: exon1htt(103Q)mCFP cell line, aggregate imaging, at 2 µM; inhibition of aggregation: stronger effect = higher value; nuclei count: measured here: cell count, toxicity
[3] = inhibitors of E-selectin induction by TNFa, primary screen, imaging, HUVEC, immunofluorescence, MLSMR starter and 10KST1 sets (AID 487); conditions: HUVEC TNFalpha-induced E-selectin immunofluorescence imaging, at 2 µM; inhibition: stronger effect = higher value; nuclei count: measured here: cell number, toxicity;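 as to inhibition: signal is fraction of cell area covered by stained E-selectin grains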;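 as to nuclei count: 100% = median nuclei count of all wells on the same plate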
[4] = molecular target: Voltage-gated potassium channel subunit beta-2 (Rattus norvegicus) (UniProt P62483); test: KvBeta enzyme negative modulators, primary screen, biochemical, NADPH fluorescence (AID 622;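 active = fluorescence slope higher than the sample average by over 3 SD, cut at about -0.22 in these data, passing the limit was not always enough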;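 also: slope of raw intensity against log time taken from 70 to 1610 s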); conditions: recombinant KvBeta, 4-cyanobenzaldehyde reduction, at 10 µM, stronger effect = higher value
Voltage-gated potassium channel subunit beta-2 (Rattus norvegicus), sequence (P62483 whole entry, looked up): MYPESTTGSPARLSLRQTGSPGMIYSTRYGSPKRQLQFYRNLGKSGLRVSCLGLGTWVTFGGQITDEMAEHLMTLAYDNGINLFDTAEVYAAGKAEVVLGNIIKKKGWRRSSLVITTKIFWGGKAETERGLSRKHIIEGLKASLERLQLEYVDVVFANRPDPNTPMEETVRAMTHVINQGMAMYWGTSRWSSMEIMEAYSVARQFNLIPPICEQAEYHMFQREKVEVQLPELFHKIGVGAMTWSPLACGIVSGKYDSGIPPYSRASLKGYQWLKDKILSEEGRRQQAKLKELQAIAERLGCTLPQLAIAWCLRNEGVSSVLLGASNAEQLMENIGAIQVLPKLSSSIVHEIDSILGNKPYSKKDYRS

[5] = molecular target: Voltage-gated potassium channel subunit beta-2 (Rattus norvegicus) (UniProt P62483); test: KvBeta positive modulators, primary screen, biochemical, NADPH fluorescence (AID 623;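 active = NADPH fluorescence slope more negative than the mean of all samples by about 3 SD, 99.7% confidence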;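 also: fluorescence intensity change per second fitted from 20 to 320 s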); conditions: Recombinant KvBeta, NADPH fluorescence decrease slope, 10 min; at 10 µM; stronger effect = lower value
[6] = molecular target: Alpha-2C adrenergic receptor (Homo sapiens) (UniProt P18825); test: modulators of alpha2C/GIRK thallium flux, primary screen, cell-based, HEK293 alpha2C/GIRK1/2 (AID 624;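 active = fluorescence slope after compound addition differing from the mean of all screened samples at 99.7% confidence, in either direction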;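 also: slope of fluorescence ratio to pre-addition baseline per second over 15 to 24 s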); conditions: thallium flux BTC fluorescence, at 10 µM, actives lie on both sides
Alpha-2C adrenergic receptor (Homo sapiens), sequence (P18825 whole entry, looked up): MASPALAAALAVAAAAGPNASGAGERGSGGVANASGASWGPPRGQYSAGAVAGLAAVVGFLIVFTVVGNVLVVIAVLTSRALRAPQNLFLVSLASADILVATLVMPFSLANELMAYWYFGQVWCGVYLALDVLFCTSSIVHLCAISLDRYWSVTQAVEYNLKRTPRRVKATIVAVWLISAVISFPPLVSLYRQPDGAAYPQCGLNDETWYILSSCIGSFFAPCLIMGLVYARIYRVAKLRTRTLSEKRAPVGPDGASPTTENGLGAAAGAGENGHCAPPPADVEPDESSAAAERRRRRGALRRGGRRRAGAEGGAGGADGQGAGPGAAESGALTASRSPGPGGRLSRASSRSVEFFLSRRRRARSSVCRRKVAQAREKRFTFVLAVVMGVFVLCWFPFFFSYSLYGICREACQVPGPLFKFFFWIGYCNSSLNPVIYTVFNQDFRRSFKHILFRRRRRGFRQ

[7] = inhibitors of Sendai virus-induced IRF3 signaling, primary screen, TLR/RLR signaling modifier project, cell-based, Sendai virus stimulus, luciferase, 10K MLSCN set (AID 602276;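 active = inhibition at or above 50% at 10 µM; inactive = inhibition below 50%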;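 also: firefly luciferase from ISG56 promoter only with Renilla not read in this screen; 0% = Sendai virus plus DMSO and 100% = medium plus DMSO without virus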); conditions: HEK293 RL24 IRF3 luciferase reporter, at 10 µM, stronger effect = higher value
[8] = inhibitors of poly I:C-induced TLR3 signaling, primary screen, cell-based, poly I:C stimulus, luciferase, 10K MLSCN set (AID 602277;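 active = inhibition of the reporter signal at or above 50%; inactive = inhibition below 50%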); conditions: HEK293-TLR3 RL24 IRF3 luciferase reporter, at 10 µM, stronger effect = higher value

SMILES	cell count [1]	inhibition [1]	inhibition of aggregation [2]	nuclei count [2] [%]	inhibition [3]	nuclei count [3] [%]	fluorescence slope [4]	NADPH fluorescence slope [5]	slope [6]	inhibition [7]	inhibition [8]
COc1ccccc1N1CCN(Cc2nnnn2CCc2ccccc2)CC1	497	-3.1% (inactive)	2% (inactive)	99.9	-42.8% (inactive)	92	-0.565 (inactive)	8e-05 (inactive)	0.00514 (inactive)	-6.87% (inactive)	0.354% (inactive)
COc1ccc(CCNc2oc(Cc3cccc4ccccc34)nc2C#N)cc1OC	718	13.9% (inactive)	8.4% (inactive)	81.2	24.2% (inactive)	88.7	-0.396 (inactive)	-8.6e-06 (inactive)	0.00516 (inactive)	17.3% (inactive)	6.78% (inactive)
Nc1c(C(=O)NCc2ccco2)nnn1Cc1ccccc1	277	-13.1% (inactive)	5.9% (inactive)	94.8	-65.2% (inactive)	115	-0.399 (inactive)	-4.5e-05 (inactive)	0.00354 (inactive)	8.14% (inactive)	3.26% (inactive)
Cc1nnc(N(C)C(=O)c2cccnc2)s1	704	-7.5% (inactive)	8.5% (inactive)	109	-47.1% (inactive)	109	-0.547 (inactive)	3.7e-05 (inactive)	0.0062 (inactive)	-6.83% (inactive)	-1.4% (inactive)
CCN(CCCNC(=O)C1CCCN(S(=O)(=O)c2cnc[nH]2)C1)c1ccccc1 (stereo not drawn)	611	21.8% (inactive)	-4.7% (inactive)	100	-91.6% (inactive)	142	-0.507 (inactive)	-2.4e-05 (inactive)	0.00623 (inactive)	5.83% (inactive)	7.07% (inactive)
Cc1ccc(S(=O)(=O)CC2CSc3nnc(C)c(=O)n32)cc1 (stereo not drawn)	432	-3.3% (inactive)	3.8% (inactive)	91.3	-36.1% (inactive)	173	-0.38 (inactive)	-5.3e-05 (inactive)	0.00213 (inactive)	12.3% (inactive)	31.9% (inactive)
CCC(C)OC(=O)c1[nH]c2c(c1C)C(=O)CC(c1ccc(N(C)C)cc1)C2 (stereo not drawn)	717	-3.2% (inactive)	-40.7% (inactive)	108	-31.4% (inactive)	125	-0.506 (inactive)	-3.4e-06 (inactive)	0.00616 (inactive)	-57.4% (inactive)	-143% (inactive)
COc1ccccc1CC(=O)Nc1ccc(OC)c(OC)c1	330	-8.4% (inactive)	17.1% (inactive)	102	-157% (inactive)	118	-0.466 (inactive)	-5.5e-05 (inactive)	0.00704 (inactive)	14.5% (inactive)	21.7% (inactive)
CC(=O)C1=C(O)C(=O)N(C2CCCCC2)C1c1ccccc1 (stereo not drawn)	467	-10.8% (inactive)	-19.1% (inactive)	104	-95.4% (inactive)	176	-0.448 (inactive)	-9.9e-06 (inactive)	0.00562 (inactive)	18.2% (inactive)	15.5% (inactive)
COc1ccc(-c2noc(COc3ccc(Cl)c(C)c3)n2)cc1	553	11.9% (inactive)	-13.5% (inactive)	103	-14% (inactive)	94.1	-0.527 (inactive)	-4.1e-05 (inactive)	0.00784 (inactive)	7.55% (inactive)	20.3% (inactive)
CCCCc1cc2c(c(NC(C)=O)n1)c(=O)oc1ccccc12	620	-9.4% (inactive)	14.7% (inactive)	110	3.6% (inactive)	104	-0.509 (inactive)	-2.7e-05 (inactive)	0.00617 (inactive)	12.1% (inactive)	40.5% (inactive)
COC(=O)c1ccccc1S(=O)(=O)N(CCCO)Cc1cc2c(C)ccc(C)c2[nH]c1=O	688	-5.1% (inactive)	-9% (inactive)	108	-55.4% (inactive)	120	-0.501 (inactive)	6.1e-06 (inactive)	0.00564 (inactive)	2.69% (inactive)	27.6% (inactive)
COCc1cc(C)nc(Nc2ccc(C)cc2C)c1C#N	635	-12.3% (inactive)	-34.1% (inactive)	113	24.1% (inactive)	120	-0.461 (inactive)	5.1e-08 (inactive)	0.00615 (inactive)	-5.46% (inactive)	12.7% (inactive)
NC(=O)c1c(NC(=O)Cc2cccs2)sc2c1CCC2	537	-17.1% (inactive)	12.6% (inactive)	109	-43% (inactive)	150	-0.483 (inactive)	-6.1e-05 (inactive)	0.00572 (inactive)	-14.3% (inactive)	-35.7% (inactive)
O=C(NCC1COc2ccccc2O1)c1ccc(NC(=O)c2ccco2)cc1 (stereo not drawn)	752	-3.6% (inactive)	22.7% (inactive)	106	-120% (inactive)	120	-0.435 (inactive)	-2.6e-05 (inactive)	0.00329 (inactive)	7.34% (inactive)	20% (inactive)
COC(=O)C1=CN(C(C)C)C=C(C(=O)OC)C1c1cc2c(cc1Br)OCO2	386	8.1% (inactive)	10.8% (inactive)	104	-70.4% (inactive)	78.3	-0.365 (inactive)	2e-05 (inactive)	0.00637 (inactive)	5.71% (inactive)	11% (inactive)
COc1ccc(/C=N/O)cc1COc1ccc(NC(C)=O)cc1	667	9.6% (inactive)	-10.6% (inactive)	113	-30.3% (inactive)	64.4	-0.589 (inactive)	-1.6e-05 (inactive)	0.00667 (inactive)	6.34% (inactive)	10.2% (inactive)
Cc1ccccc1CN1CCN(C(=O)c2cccc(F)c2)CC1	284	-13% (inactive)	14.5% (inactive)	91.7	2.5% (inactive)	119	-0.411 (inactive)	-1.4e-05 (inactive)	0.00429 (inactive)	7.31% (inactive)	12% (inactive)
CCCCn1c(CN(C)Cc2ccccc2)nc2c1c(=O)n(C)c(=O)n2C	227	-6.1% (inactive)	13.2% (inactive)	57	16.4% (inactive)	103	-0.605 (inactive)	-6.4e-05 (inactive)	0.00658 (inactive)	-18.7% (inactive)	-58.3% (inactive)

SMILES	cell count [1]	inhibition [1]	inhibition of aggregation [2]	nuclei count [2] [%]	inhibition [3]	nuclei count [3] [%]	fluorescence slope [4]	NADPH fluorescence slope [5]	slope [6]	inhibition [7]	inhibition [8]
COCCNC(=O)CCCCCN1C(=O)CCC1=O	221	-7.7% (inactive)	-8.5% (inactive)	85.3	25.1% (inactive)	71.9	-0.595 (inactive)	-5.1e-05 (inactive)	0.00625 (inactive)	11.6% (inactive)	24.9% (inactive)
COc1ccc2[nH]c(=O)c(CN(CCO)S(=O)(=O)c3ccc4c(c3)OCCO4)cc2c1	539	-7.5% (inactive)	7.9% (inactive)	105	24.9% (inactive)	98.9	-0.555 (inactive)	-5.3e-05 (inactive)	0.00253 (inactive)	9.42% (inactive)	11.8% (inactive)
Cc1cc(Nc2ccccc2F)n2ncnc2n1	542	14.8% (inactive)	-3.9% (inactive)	137	-59.1% (inactive)	111	-0.566 (inactive)	-2.7e-05 (inactive)	0.00578 (inactive)	-1.22% (inactive)	12.8% (inactive)
COc1ccccc1S(=O)(=O)Cc1ccc(C(=O)N2CCOCC2)o1	528	-7.1% (inactive)	29% (inactive)	86.6	-67.1% (inactive)	107	-0.428 (inactive)	-5.8e-05 (inactive)	0.00635 (inactive)	1.72% (inactive)	33.5% (inactive)
Cc1cc(=O)[nH]c(SCC(=O)NCc2ccco2)n1	355	8.2% (inactive)	0% (inactive)	95.2	12.5% (inactive)	98	-0.57 (inactive)	-7.3e-05 (inactive)	0.00478 (inactive)	18.4% (inactive)	20.9% (inactive)
CCCC(=O)Nc1ccc(NC(=O)c2ccccc2OC)cn1	376	-3.6% (inactive)	18.8% (inactive)	90.7	-23.7% (inactive)	96.3	-0.442 (inactive)	7.2e-05 (inactive)	0.00808 (inactive)	1.27% (inactive)	-1.09% (inactive)
O=C(NCc1cccs1)C1CC(c2ccccc2O)=NO1 (stereo not drawn)	347	1.7% (inactive)	-11.8% (inactive)	104	-122% (inactive)	108	-0.601 (inactive)	-2.2e-05 (inactive)	0.00342 (inactive)	12.7% (inactive)	67.7% (active)
CCCCOCCCNC(=O)COc1ccccc1	360	-3.4% (inactive)	-12.1% (inactive)	113	-3.5% (inactive)	114	-0.398 (inactive)	-6.8e-05 (inactive)	0.00485 (inactive)	17.8% (inactive)	29.4% (inactive)
Cc1cccc(OCc2nc(C#N)c(NCCN(C)C)o2)c1	628	-2.9% (inactive)	-1.8% (inactive)	102	-27.6% (inactive)	105	-0.514 (inactive)	-3.5e-05 (inactive)	0.00503 (inactive)	9.05% (inactive)	28.8% (inactive)
Cc1sc2nc(SCC(=O)NCCO)n(C)c(=O)c2c1C	368	4.3% (inactive)	12.1% (inactive)	109	4.8% (inactive)	112	-0.343 (inactive)	-5.2e-05 (inactive)	0.00646 (inactive)	5.26% (inactive)	26% (inactive)
O=C(CSc1ncn[nH]1)c1ccco1	746	-13.5% (inactive)	-3.4% (inactive)	112	13.2% (inactive)	119	-0.453 (inactive)	-9.5e-06 (inactive)	0.00556 (inactive)	18.7% (inactive)	26.5% (inactive)
COC(=O)c1cc2ccsc2n1CC(=O)N(C)c1ccccc1	623	-15.1% (inactive)	-8.1% (inactive)	117	-29.3% (inactive)	92.2	-0.261 (inactive)	4.1e-06 (inactive)	0.00481 (inactive)	13.3% (inactive)	22.7% (inactive)
CC(C)(C)NC(=O)CN(C(=O)C1CSC(=O)C1)c1ccc2c(c1)OCCO2 (stereo not drawn)	612	2.9% (inactive)	7.5% (inactive)	95.8	7.1% (inactive)	108	-0.362 (inactive)	-6.7e-05 (inactive)	0.00456 (inactive)	-11.9% (inactive)	-7.89% (inactive)
NS(=O)(=O)c1ccc(CCNC(=O)CCC2COc3ccccc3O2)cc1 (stereo not drawn)	535	-8.3% (inactive)	-5.3% (inactive)	98.4	-20.9% (inactive)	90.3	-0.564 (inactive)	3.4e-06 (inactive)	0.00562 (inactive)	15.7% (inactive)	18.3% (inactive)
Cc1ccc(S(=O)(=O)N2CCN(C(=O)c3cc(=O)[nH]c4ccccc34)CC2)c(C)c1	539	-11.9% (inactive)	-23.6% (inactive)	100	5.3% (inactive)	162	-0.5 (inactive)	-2.6e-05 (inactive)	0.00525 (inactive)	17.3% (inactive)	31% (inactive)
CCCCn1c(CN2CCN(c3ccc(F)cc3)CC2)nc2c1c(=O)n(C)c(=O)n2C	574	14.4% (inactive)	1.3% (inactive)	90.1	-6.8% (inactive)	82.5	-0.53 (inactive)	-3.3e-05 (inactive)	0.00657 (inactive)	1.37% (inactive)	3.77% (inactive)
CCOc1ccc(/C=N/n2cnnc2)cc1	442	-2.2% (inactive)	-4.7% (inactive)	89.4	17.6% (inactive)	117	-0.402 (inactive)	-9.1e-05 (inactive)	0.00521 (inactive)	8.22% (inactive)	20.1% (inactive)
CCOc1cc(C2/C(=C(/O)c3ccc(OC(C)C)cc3)C(=O)C(=O)N2CCCOC)ccc1O (stereo not drawn)	714	-7.5% (inactive)	-20.2% (inactive)	111	-120% (inactive)	111	-0.513 (inactive)	2e-05 (inactive)	0.00381 (inactive)	12.7% (inactive)	14.8% (inactive)
CCOC(=O)N1CCN(Cc2nc3c(c(=O)n(C)c(=O)n3C)n2Cc2ccc(F)cc2)CC1	697	0.3% (inactive)	-1.6% (inactive)	91.7	-23.4% (inactive)	123	-0.557 (inactive)	-3.3e-05 (inactive)	0.00745 (inactive)	16.7% (inactive)	39.9% (inactive)

Reference: PubChem BioAssay
